# Source: PMC4081100, “A DNA-binding-site landscape and regulatory network analysis for NAC transcription factors in Arabidopsis thaliana”
# How the values were obtained:
# Assay in all cases: universal protein binding microarray (PBM); transcription factors of Arabidopsis thaliana; high values mean tight binding
# Conditions in all cases: protein: recombinant; tags: GST; chain copies: 2; dsDNA, one strand shown
# GST-ANAC092(1-176) = target: T1, GST-ANAC092(1-176) (Arabidopsis thaliana, UniProt Q9FKA0 1-176)
# T1 sequence: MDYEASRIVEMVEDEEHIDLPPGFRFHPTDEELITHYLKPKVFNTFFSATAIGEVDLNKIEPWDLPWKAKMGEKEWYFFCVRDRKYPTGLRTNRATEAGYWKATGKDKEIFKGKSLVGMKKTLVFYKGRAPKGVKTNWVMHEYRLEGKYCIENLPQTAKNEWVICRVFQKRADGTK
# Method in brief: (§1)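 Binding is expressed as the normalised enrichment score (E-score). Proteins carrying a GST tag, whether NAC-domain, full-length or DNA-binding-domain forms, were induced in cells, and zinc acetate was added for zinc-finger proteins. After purification on glutathione–Sepharose 4B and quantification by A280 or anti-GST western blot, each was applied in duplicate at 200 to 500 nM final to custom all-10-mer Agilent 4 × 180K arrays made double-stranded by primer extension. Gapped and ungapped 8-mers were scored.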
# GST-NTL6(1-168) = GST-NTL6(1-168) (Arabidopsis thaliana, UniProt Q9SCK6 1-168)
# Method in brief: as §1
# GST-ANAC055(1-171) = target: T2, GST-ANAC055(1-171) (Arabidopsis thaliana, UniProt Q9LDY8 1-171)
# T2 sequence: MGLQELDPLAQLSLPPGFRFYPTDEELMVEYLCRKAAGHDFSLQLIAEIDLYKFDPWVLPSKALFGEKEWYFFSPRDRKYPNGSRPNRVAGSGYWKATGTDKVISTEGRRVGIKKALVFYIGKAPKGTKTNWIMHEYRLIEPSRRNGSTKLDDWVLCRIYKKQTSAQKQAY
# Method in brief: as §1
# GST-ATAF1 NAC domain = target: T3, GST-ATAF1 NAC domain (Arabidopsis thaliana, UniProt Q39013 7-158)
# T3 sequence: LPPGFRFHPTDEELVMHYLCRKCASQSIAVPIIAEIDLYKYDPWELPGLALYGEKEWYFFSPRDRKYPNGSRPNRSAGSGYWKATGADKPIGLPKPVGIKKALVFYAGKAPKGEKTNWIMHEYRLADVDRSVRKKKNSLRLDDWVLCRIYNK
# Method in brief: as §1
# [1] = target: T4, GST-ANAC092(1-285) full length (Arabidopsis thaliana, UniProt Q9FKA0 1-285)
# T4 sequence: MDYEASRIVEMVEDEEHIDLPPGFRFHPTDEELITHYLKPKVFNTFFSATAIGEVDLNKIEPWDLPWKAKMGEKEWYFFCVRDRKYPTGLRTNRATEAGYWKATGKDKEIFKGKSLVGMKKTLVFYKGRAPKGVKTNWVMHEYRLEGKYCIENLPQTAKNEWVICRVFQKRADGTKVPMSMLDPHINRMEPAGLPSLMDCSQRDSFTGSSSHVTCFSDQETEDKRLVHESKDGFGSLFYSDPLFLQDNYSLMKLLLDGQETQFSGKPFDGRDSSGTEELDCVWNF
# Method in brief: as §1
# GST-NAP(1-166) = target: T5, GST-NAP(1-166) (Arabidopsis thaliana, UniProt O49255 1-166)
# T5 sequence: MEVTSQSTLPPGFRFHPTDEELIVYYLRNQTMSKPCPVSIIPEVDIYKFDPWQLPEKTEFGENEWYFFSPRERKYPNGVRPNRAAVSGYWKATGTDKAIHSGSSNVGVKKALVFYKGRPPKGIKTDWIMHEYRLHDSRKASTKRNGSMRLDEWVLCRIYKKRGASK
# Method in brief: as §1
# GST-NST2(1-184) = target: T6, GST-NST2(1-184) (Arabidopsis thaliana, UniProt Q9M274 1-184)
# T6 sequence: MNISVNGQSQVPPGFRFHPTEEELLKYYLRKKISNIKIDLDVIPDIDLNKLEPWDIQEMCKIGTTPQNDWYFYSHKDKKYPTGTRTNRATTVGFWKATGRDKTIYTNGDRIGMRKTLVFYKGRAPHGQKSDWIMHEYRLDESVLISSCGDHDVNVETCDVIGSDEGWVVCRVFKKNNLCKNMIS
# Method in brief: as §1
# GST-SND1(1-203) = target: T7, GST-SND1(1-203) (Arabidopsis thaliana, UniProt Q9LPI7 1-203)
# T7 sequence: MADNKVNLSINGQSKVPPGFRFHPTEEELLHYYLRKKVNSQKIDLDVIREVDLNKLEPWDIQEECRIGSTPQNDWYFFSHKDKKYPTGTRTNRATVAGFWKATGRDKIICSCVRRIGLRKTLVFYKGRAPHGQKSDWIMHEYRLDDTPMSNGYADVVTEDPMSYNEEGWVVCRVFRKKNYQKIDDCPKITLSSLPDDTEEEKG
# Method in brief: as §1
# GST-VND3 NAC domain = target: T8, GST-VND3 NAC domain (Arabidopsis thaliana, UniProt Q9FH59 12-162)
# T8 sequence: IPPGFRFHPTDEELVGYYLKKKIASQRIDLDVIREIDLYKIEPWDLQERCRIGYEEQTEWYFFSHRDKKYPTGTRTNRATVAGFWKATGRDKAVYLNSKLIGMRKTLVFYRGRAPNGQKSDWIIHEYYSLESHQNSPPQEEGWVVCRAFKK
# Method in brief: as §1
# GST-VND7 NAC domain = target: T9, GST-VND7 NAC domain (Arabidopsis thaliana, UniProt Q9C8W9 9-158)
# T9 sequence: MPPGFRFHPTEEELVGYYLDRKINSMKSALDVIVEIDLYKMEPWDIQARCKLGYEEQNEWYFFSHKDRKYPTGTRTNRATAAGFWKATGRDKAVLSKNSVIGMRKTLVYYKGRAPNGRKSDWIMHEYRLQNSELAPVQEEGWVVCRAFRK
# Method in brief: as §1
# GST-ANAC019 NAC domain = target: T10, GST-ANAC019 NAC domain (Arabidopsis thaliana, UniProt Q9C932 14-162)
# T10 sequence: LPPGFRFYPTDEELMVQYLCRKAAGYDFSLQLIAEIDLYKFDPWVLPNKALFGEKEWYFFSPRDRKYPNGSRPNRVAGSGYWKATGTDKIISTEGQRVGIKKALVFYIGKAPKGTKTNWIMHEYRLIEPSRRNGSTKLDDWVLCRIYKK
# Method in brief: as §1
# GST-NTL8 NAC domain = target: T11, GST-NTL8 NAC domain (Arabidopsis thaliana, UniProt Q9XIN7 14-156)
# T11 sequence: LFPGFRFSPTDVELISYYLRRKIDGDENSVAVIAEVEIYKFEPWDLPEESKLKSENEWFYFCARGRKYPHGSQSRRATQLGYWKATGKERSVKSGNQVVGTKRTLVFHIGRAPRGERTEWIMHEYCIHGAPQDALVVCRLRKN
# Method in brief: as §1
# GST-NTL6(1-168), sequence (Q9SCK6 1-168): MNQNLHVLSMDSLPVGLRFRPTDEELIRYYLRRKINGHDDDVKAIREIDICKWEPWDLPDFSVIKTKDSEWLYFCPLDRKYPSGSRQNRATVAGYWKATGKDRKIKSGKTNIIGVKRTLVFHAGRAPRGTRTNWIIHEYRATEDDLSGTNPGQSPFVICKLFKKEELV
Sequence,binding signal (GST-ANAC092(1-176)) [E-score],binding signal (GST-NTL6(1-168)) [E-score],binding signal (GST-ANAC055(1-171)) [E-score],binding signal (GST-ATAF1 NAC domain) [E-score],binding signal [1] [E-score],binding signal (GST-NAP(1-166)) [E-score],binding signal (GST-NST2(1-184)) [E-score],binding signal (GST-SND1(1-203)) [E-score],binding signal (GST-VND3 NAC domain) [E-score],binding signal (GST-VND7 NAC domain) [E-score],binding signal (GST-ANAC019 NAC domain) [E-score],binding signal (GST-NTL8 NAC domain) [E-score]
ATACGCTA,0.451,0.0936,0.223,0.187,0.466,0.155,0.331,0.458,0.163,0.182,–,–
TACGCCAA,0.413,0.0645,0.172,0.309,0.439,–,0.251,0.454,0.171,0.244,0.0981,0.0846
GTTTCTTA,0.226,0.435,0.185,0.257,0.313,–,0.311,0.33,0.16,0.0761,0.141,0.28
CTAGGAAA,0.146,0.188,0.214,0.167,0.0932,–,0.187,0.145,0.219,0.13,0.18,0.425
TACCTTAA,0.193,0.42,0.0879,0.131,0.26,–,0.149,0.291,0.16,0.0949,–,0.298
GCAAGAAA,0.295,0.306,0.0836,0.189,0.401,–,0.201,0.307,0.12,0.0827,–,0.229
ACCTTAAC,0.126,0.415,0.156,0.155,0.147,–,0.154,0.13,0.156,0.077,–,0.16
TAAGAAAA,0.215,0.454,0.129,0.193,0.269,–,0.235,0.301,0.137,0.181,–,0.216
GAGGTAAC,0.191,0.155,–,0.0779,0.2,–,0.078,0.236,0.0659,0.0864,0.078,0.437
ACGCTACA,0.27,0.051,0.0711,0.0647,0.404,0.0555,0.249,0.402,0.101,0.0811,–,–
TATCGTAA,0.2,0.146,0.0984,0.188,0.337,0.0786,0.282,0.418,0.143,0.236,–,–
GTTGCTTA,0.342,0.425,0.0695,0.0821,0.393,–,0.327,0.469,0.0814,0.14,–,0.13
AAGCAATC,0.384,0.324,0.0736,0.108,0.417,–,0.327,0.466,0.152,0.289,0.21,0.264
ATTGCTTG,0.355,0.228,0.115,–,0.408,–,0.296,0.406,0.223,0.218,0.19,0.143
TGAAGTAA,0.242,0.377,0.155,0.169,0.323,–,0.324,0.424,0.131,0.132,–,0.437
CTAAGCAA,0.201,0.461,–,–,0.314,–,0.272,0.473,0.134,0.184,0.0628,0.254

Sequence,binding signal (GST-ANAC092(1-176)) [E-score],binding signal (GST-NTL6(1-168)) [E-score],binding signal (GST-ANAC055(1-171)) [E-score],binding signal (GST-ATAF1 NAC domain) [E-score],binding signal [1] [E-score],binding signal (GST-NAP(1-166)) [E-score],binding signal (GST-NST2(1-184)) [E-score],binding signal (GST-SND1(1-203)) [E-score],binding signal (GST-VND3 NAC domain) [E-score],binding signal (GST-VND7 NAC domain) [E-score],binding signal (GST-ANAC019 NAC domain) [E-score],binding signal (GST-NTL8 NAC domain) [E-score]
GAAGCAAC,0.372,0.399,0.142,0.103,0.417,–,0.282,0.443,0.0788,0.228,–,0.416
ATTGCTTC,0.259,0.348,0.0988,–,0.351,–,0.259,0.411,0.143,0.213,0.108,0.278
ATTACTTA,0.279,0.49,0.191,0.168,0.349,0.0737,0.296,0.38,0.21,0.154,–,0.31
AAGCAAGC,0.344,0.167,–,–,0.417,–,0.23,0.443,0.139,0.114,0.0929,0.209
CTTGCTTA,0.251,0.416,–,0.136,0.347,–,0.17,0.437,0.124,0.0501,0.0719,0.194
ATTCCTTA,0.103,0.486,0.114,0.126,0.115,–,0.224,0.306,0.0907,0.064,0.0942,0.237
AAGCAACC,0.425,0.329,0.0668,0.0659,0.453,–,0.349,0.479,0.114,0.136,–,0.301
GTGGAGTA,0.275,0.0723,0.0843,0.217,0.332,0.0918,0.242,0.402,0.0649,0.15,–,–
GAAGGTAA,0.174,0.329,0.111,0.22,0.25,–,0.255,0.227,0.148,0.141,0.158,0.463
AAGCAAAC,0.331,0.359,0.194,0.137,0.355,0.119,0.31,0.401,0.181,0.206,–,0.336
AGAAGGAA,0.192,0.417,0.117,0.149,0.156,–,0.177,0.157,0.0779,0.0759,0.0646,0.379
ACACGTAT,0.289,–,0.342,0.312,0.369,0.387,0.19,0.139,0.38,0.381,0.406,–
TGGCGTAA,0.44,–,0.127,0.16,0.439,0.101,0.346,0.482,0.191,0.246,0.0928,–
ACACGCCA,0.487,–,0.298,0.227,0.492,0.294,0.313,0.379,0.22,0.257,0.382,–
GGACGCAA,0.411,–,0.0669,0.0919,0.437,0.303,0.107,0.25,0.0908,0.0578,0.155,–
